Legend:
Assay in all cases: log2 ratio of Biotin-Ahx-Ub-VS probe labelling (fragment/DMSO); higher = less target engagement (more negative = stronger competition), active = hit call of the paper (q ≤ 0.05, log2 ratio ≤ -1)
Settings in all cases: compound concentration: 200 uM; treatment time: 3 h
USP19 = molecular target: T1, USP19 (UniProt O94966)
T1 sequence (whole entry): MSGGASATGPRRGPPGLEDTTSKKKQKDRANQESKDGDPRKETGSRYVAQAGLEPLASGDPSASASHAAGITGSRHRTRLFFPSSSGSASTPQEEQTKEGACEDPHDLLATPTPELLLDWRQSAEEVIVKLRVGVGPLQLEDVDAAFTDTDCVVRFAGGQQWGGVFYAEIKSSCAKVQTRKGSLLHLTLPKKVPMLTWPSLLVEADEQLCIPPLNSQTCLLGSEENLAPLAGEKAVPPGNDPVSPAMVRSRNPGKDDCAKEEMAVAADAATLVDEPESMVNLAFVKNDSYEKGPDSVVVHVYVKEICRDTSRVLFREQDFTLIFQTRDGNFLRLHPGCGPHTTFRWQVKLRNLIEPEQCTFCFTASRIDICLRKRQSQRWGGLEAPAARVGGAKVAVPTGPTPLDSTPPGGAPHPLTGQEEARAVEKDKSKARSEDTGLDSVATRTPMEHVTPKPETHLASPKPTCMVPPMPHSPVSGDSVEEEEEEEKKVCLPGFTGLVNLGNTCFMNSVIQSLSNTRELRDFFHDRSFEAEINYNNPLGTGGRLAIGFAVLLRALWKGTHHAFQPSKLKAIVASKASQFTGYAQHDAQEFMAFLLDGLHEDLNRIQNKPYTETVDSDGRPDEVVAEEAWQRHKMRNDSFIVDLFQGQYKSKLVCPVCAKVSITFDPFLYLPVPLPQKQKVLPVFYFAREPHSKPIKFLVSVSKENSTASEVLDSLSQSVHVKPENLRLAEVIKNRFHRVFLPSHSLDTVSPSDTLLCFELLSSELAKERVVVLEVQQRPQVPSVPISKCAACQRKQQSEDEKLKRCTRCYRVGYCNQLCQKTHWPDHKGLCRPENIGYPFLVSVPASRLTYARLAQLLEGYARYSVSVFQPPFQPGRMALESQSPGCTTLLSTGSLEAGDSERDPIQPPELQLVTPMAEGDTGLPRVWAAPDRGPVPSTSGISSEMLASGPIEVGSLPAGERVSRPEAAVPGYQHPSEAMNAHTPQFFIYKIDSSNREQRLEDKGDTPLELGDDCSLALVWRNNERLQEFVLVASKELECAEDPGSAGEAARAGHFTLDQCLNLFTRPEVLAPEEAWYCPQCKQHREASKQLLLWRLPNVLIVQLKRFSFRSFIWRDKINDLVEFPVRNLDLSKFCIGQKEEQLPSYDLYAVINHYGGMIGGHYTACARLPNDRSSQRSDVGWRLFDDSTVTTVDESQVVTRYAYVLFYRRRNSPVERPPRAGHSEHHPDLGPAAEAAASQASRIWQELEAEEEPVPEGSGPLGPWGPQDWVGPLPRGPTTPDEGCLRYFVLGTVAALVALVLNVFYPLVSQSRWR
Summary of the method: (§1)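 Each value is an average log2 ratio of fragment to vehicle, tested by unpaired t-test. The underlying Spectronaut label-free quantities were global-median-normalised, and only proteins with ≥2 unique peptides were included. Triplicate HEK293T lysate samples (495 µg) were exposed to fragment at 200 µM or vehicle for 3 h, then to Biotin-Ahx-Ub-VS at 0.5 µM final for 1 h, before NeutrAvidin enrichment of labelled DUBs, LysC and trypsin digestion, and diaPASEF LC-MS/MS.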

USP24 = USP24 (UniProt Q9UPU5)
Summary of the method: as §1

USP25 = molecular target: T2, USP25 (UniProt Q9UHP3)
T2 sequence (whole entry): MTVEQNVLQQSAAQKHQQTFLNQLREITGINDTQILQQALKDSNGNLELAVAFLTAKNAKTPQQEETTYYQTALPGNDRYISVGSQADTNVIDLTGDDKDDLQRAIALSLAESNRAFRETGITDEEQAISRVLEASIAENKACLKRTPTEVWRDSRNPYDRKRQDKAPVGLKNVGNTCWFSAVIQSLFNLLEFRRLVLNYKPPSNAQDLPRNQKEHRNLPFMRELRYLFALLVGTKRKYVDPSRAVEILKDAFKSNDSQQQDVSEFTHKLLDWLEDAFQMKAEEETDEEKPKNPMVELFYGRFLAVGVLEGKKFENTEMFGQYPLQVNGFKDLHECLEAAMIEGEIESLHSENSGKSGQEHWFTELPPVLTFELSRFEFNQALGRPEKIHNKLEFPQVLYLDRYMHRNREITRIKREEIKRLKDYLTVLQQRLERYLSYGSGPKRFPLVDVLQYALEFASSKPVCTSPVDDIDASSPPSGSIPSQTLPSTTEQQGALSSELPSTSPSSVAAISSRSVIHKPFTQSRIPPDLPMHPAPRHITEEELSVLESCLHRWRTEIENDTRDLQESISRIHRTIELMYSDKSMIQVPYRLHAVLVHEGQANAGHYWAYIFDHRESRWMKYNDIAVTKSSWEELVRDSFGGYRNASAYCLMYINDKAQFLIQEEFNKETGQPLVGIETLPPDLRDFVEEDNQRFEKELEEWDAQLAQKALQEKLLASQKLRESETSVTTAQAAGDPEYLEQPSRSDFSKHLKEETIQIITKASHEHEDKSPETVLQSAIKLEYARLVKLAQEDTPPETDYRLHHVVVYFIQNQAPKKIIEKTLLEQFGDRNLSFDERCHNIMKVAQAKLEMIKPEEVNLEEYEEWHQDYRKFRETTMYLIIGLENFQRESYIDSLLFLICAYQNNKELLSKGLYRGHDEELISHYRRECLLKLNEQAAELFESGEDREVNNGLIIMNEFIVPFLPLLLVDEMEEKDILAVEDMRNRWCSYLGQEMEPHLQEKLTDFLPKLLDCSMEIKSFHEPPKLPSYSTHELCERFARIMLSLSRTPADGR
Summary of the method: as §1

USP28 = molecular target: T3, USP28 (UniProt Q96RU2)
T3 sequence (whole entry): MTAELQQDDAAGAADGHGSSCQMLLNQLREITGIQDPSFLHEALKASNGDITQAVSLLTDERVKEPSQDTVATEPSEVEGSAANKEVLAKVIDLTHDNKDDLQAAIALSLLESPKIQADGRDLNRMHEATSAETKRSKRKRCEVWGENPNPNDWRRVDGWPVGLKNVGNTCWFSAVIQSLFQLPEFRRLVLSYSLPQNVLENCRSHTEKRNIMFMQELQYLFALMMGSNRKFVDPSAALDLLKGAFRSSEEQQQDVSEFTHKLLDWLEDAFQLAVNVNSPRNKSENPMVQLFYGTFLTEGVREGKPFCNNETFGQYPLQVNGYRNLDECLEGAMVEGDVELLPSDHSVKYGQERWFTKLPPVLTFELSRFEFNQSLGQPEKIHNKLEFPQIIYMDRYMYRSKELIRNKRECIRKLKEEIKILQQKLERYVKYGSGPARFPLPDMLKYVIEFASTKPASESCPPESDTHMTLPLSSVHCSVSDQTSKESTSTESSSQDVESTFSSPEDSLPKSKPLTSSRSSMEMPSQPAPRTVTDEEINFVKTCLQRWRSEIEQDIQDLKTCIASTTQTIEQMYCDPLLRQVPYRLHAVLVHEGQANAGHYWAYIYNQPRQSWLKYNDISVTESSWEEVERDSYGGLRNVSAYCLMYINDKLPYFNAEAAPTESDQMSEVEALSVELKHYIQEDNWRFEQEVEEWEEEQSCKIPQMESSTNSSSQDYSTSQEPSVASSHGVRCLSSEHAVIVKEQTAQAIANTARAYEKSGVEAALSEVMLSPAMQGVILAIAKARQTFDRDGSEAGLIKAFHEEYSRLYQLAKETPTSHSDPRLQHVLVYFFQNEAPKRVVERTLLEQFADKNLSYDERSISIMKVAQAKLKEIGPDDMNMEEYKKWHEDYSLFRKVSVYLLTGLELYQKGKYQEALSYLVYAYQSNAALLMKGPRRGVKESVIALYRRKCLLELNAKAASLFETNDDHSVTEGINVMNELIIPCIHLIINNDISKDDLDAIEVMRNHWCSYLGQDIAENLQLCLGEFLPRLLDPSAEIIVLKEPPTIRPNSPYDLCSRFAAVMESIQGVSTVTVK
Summary of the method: as §1

Measured: log2 ratio of Biotin-Ahx-Ub-VS probe labelling

Chain of USP24 (Q9UPU5 whole entry): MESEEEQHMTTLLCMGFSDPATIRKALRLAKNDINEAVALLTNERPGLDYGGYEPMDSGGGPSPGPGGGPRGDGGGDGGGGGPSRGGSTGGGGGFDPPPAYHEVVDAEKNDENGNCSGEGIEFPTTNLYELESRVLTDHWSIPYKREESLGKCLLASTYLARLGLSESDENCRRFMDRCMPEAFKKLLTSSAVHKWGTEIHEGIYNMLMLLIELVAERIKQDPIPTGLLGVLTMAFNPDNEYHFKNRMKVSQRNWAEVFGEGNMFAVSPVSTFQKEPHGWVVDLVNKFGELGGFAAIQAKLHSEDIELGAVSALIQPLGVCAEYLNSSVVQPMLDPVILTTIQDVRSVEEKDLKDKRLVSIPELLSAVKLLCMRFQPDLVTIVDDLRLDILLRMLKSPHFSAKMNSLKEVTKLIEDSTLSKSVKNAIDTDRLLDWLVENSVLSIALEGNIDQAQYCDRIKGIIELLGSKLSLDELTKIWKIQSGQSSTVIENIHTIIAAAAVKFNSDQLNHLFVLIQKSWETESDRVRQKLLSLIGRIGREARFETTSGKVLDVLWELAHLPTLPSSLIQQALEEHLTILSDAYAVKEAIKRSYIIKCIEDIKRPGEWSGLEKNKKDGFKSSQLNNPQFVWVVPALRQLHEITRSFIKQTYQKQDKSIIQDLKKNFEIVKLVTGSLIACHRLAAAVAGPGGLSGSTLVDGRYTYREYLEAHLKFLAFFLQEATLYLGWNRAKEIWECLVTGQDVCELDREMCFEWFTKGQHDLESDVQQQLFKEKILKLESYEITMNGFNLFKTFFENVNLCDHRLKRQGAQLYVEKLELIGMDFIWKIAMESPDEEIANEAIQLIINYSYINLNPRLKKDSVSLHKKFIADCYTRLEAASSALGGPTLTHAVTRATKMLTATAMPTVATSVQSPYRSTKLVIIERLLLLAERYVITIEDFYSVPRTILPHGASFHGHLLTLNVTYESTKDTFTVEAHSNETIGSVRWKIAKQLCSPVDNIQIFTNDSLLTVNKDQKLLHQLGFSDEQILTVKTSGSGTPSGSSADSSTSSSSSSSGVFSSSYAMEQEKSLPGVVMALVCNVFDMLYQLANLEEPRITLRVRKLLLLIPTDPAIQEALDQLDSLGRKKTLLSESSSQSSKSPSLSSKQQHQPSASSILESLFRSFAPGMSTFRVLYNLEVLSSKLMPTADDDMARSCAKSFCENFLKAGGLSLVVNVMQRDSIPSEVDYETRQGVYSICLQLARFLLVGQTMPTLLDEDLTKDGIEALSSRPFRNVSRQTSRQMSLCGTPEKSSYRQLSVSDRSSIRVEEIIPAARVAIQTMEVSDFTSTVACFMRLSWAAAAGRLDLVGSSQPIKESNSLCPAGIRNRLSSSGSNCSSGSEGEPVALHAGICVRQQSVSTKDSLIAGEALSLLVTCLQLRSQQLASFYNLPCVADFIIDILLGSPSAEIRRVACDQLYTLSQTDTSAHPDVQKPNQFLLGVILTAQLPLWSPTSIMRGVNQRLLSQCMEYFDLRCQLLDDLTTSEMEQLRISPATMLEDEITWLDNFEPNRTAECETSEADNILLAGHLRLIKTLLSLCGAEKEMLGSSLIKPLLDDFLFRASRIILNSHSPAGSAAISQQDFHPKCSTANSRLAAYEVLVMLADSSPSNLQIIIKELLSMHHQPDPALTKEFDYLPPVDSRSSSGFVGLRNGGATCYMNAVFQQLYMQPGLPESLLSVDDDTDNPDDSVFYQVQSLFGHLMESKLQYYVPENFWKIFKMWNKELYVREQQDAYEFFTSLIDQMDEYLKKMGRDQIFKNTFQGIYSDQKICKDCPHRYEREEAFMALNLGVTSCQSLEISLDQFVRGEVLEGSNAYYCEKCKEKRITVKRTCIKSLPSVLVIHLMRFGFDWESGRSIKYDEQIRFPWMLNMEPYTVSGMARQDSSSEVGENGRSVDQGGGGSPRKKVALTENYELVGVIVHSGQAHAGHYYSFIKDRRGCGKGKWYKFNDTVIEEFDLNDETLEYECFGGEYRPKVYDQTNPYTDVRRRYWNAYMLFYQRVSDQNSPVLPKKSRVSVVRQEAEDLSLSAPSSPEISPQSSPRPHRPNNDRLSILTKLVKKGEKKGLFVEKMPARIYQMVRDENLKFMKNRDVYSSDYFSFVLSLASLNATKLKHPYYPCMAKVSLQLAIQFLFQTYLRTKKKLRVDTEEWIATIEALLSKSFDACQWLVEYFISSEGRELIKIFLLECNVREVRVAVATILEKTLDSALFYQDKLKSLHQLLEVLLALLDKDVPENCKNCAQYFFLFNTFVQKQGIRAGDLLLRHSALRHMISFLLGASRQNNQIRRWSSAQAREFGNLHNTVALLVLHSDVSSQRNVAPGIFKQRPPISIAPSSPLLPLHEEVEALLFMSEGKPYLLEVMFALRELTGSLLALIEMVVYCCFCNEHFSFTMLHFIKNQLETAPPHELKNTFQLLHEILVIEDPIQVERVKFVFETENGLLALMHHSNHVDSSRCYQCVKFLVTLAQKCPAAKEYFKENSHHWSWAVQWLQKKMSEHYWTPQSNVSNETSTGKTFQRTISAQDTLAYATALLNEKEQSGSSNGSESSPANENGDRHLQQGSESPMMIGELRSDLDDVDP

O=C(CCl)NCCc1cccc2ccccc12
inactive: USP19 0.0202 | USP24 -0.0928 | USP25 -0.0781 | USP28 -0.212

Source: the supplement of paper PMC11732987, “Enantioselective OTUD7B fragment discovery through chemoproteomics screening and high-throughput optimisation” (Communications Chemistry, 2025)
